Shown are actives, neighbours in structure and some others; about 6.8% of the full set was active somewhere.
USP28 inh = human USP28 deubiquitinase inhibition; AID 1645857; purified USP28, Ub-rhodamine cleavage fluorescence, 30 min; Q96RU2; 47,000 compounds, 3% hits; inhibition, % at 25 µM
USP10 inh = blocks human USP10 ubiquitin-rhodamine cleavage; Q14694; purified USP10, Ub-rhodamine fluorescence, 60 min; inhibition, % at 20 µM; 47,000 compounds, 1.1% hits; AID 1645856
USP8 block = inhibitors of human USP8 deubiquitinase. P40818. purified USP8, Ub-rhodamine cleavage fluorescence, 30 min. inhibition, % at 20 µM. 47,000 compounds, 4.2% hits. AID 1645853
USP7 inh = human USP7 deubiquitinase inhibition; purified USP7, Ub-rhodamine cleavage fluorescence; inhibition, % at 20 µM; 47,000 compounds, 0.3% hits; AID 1645854
OTUD3 inh = blocks human OTUD3 ubiquitin-rhodamine cleavage | 47,000 compounds, 0.7% hits | AID 1645858 | purified OTUD3, Ub-rhodamine fluorescence, 2 h | Q5T2D3 | inhibition, % at 25 µM
UCHL1 inh = human UCHL1 deubiquitinase inhibition. 47,000 compounds, 0.2% hits. P09936. AID 1645859. purified UCHL1, Ub-rhodamine cleavage fluorescence. inhibition, % at 20 µM
Large screens that a line does not name were inactive. Cut-off read from the data, not from the text of the source: active = inhibition above about 30%; inactive = the rest.

CC1C(=O)N2CCCc3cc(NC(=O)c4ccc(F)cc4)cc1c32 (centres undefined)	none
O=C(COC(=O)c1cc2ccccc2cc1O)NCCc1ccccc1	USP8 block 42.2
COc1ccc(CC(=O)Nc2cccc(-c3nc4ncccc4o3)c2)cc1OC	USP28 inh 55
CCN(CC)S(=O)(=O)c1ccc(C)c(NC(=O)CSc2nnc(-c3ccncc3)n2Cc2ccccc2)c1	none
CC(=O)N1CC2(CCN(C(=O)c3cccnc3)CC2)Nc2ccccc21	none
Cc1ccccc1Cn1cccc(-c2nc(C3CC3)no2)c1=O	USP28 inh 37.9
COc1cc(C(C(=O)NC2CCCC2)N(CCc2cccc(C)c2)C(=O)c2ccco2)cc(OC)c1OC (centres undefined)	none
O=C(c1cccs1)[C@@H]1[C@@H](C(=O)c2ccc3c(c2)OCO3)[C@]2(C(=O)Nc3ccccc32)[C@H]2C=Cc3ccccc3N12	USP8 block 37.6
CCN1CC[C@@]2(C(=O)N3CCOCC3)CCN(C(=O)CC(C)C)CC[C@@H]12	none
CN1CCN(CCC(=O)Nc2cc(C(F)(F)F)ccc2Cl)CC1	none
CCOC(=O)c1cn(C2CC2)c2cc(N3CCNCC3)c([N+](=O)[O-])cc2c1=O	USP28 inh 36
COc1cccc(NC(=O)Cn2c(=O)n(CCCC(=O)NCc3ccco3)c(=O)c3ccccc32)c1	none
COc1ccc(-n2c(C)cc(C(=O)CSc3nncn3-c3ccccc3OC)c2C)cc1	USP28 inh 30.5
Cc1noc(-c2ccc(-n3cnc(C(=O)NC4CCCCCC4)c3)nc2)n1	USP8 block 35
COc1ccc(OC)c(NC(=O)C2=C(C)Nc3ncnn3C2c2cccc(OC)c2OCc2ccc(Cl)cc2)c1 (centres undefined)	none
COc1ccc(OC)c(CCNC(=O)CCC2=NS(=O)(=O)c3ccc(C(F)(F)F)cc3N2)c1	USP8 block 58.3
O=C(Cn1c(=O)n(Cc2ccc(C(=O)NCc3ccco3)cc2)c(=O)c2ccccc21)Nc1ccc2c(c1)OCCO2	USP28 inh 58, USP10 inh 41, USP8 block 74
COc1cc(OC)cc(C(=O)Nc2ccc(Cn3cncn3)cc2)c1	none
CCOC(=O)c1cc(S(=O)(=O)N(C)Cc2ccco2)cn1C	none (no result: USP28 inh)
CC(C)C(=O)N1CCc2nc(C(=O)Nc3ccccc3)sc2CC1	none
CCN1CCN(c2ncc(C(=O)N3CCN(c4ccccc4F)CC3)c3ccccc23)CC1	none
O=C(COc1ccc2c(c1)CCC2)Nc1ccc2c(c1)CCC2	none
COc1cccc(C2C3=C(CC(c4ccc(Cl)cc4)CC3=O)Nc3ccccc3N2C(=O)CCC(=O)O)c1 (centres undefined)	none
Cn1nc(C2CCN(C(=O)COc3ccccc3F)CC2)c2nccnc21	none
O=C(NCc1ccccc1F)C1Cc2cc(Cl)ccc2O1 (centres undefined)	none
O=C(NCc1ccncc1)c1ccccc1-c1ncc(-c2ccc(F)cc2)o1	none
O=C(N[C@@H]1CC[C@@H](Oc2ccccc2)[C@H](O)[C@H]1O)c1cccc(F)c1	none
CCCCn1c(=O)c2sccc2n2c(CCC(=O)N3CCc4ccccc4C3)nnc12	none
CCOc1ccc2c(c1)c(=O)c(C(=O)c1ccccc1)cn2CC(=O)Nc1ccc2c(c1)OCCO2	USP10 inh 52.6, USP8 block 94.8
O=C(CCC(=O)c1ccc(F)cc1)Nc1cccc(S(=O)(=O)Nc2cccc(Cl)c2)c1	USP10 inh 32
Cc1ccc(C)c(N2CCN(c3c(S(=O)(=O)c4ccccc4)cnc4ccccc34)CC2)c1	none (no result: USP28 inh)
Cc1ccc(O)c(NC(=O)c2cc(C(C)C)on2)c1	none
COc1cc2nc(CN3CCN(c4ccc(O)cc4)CC3)[nH]c(=O)c2cc1OC	USP8 block 38
O=C(NC1(O)C(=O)c2ccccc2C1=O)c1cccc2c1-c1ccccc1C2=O	USP8 block 95
CN1CCN(Cc2c(-c3cccnc3)[nH]c3ncccc23)CC1	none
CCc1nc2c(C#N)c(-c3ccc(Cl)cc3)ccn2n1	USP28 inh 41, USP8 block 36, OTUD3 inh 32
O=S(=O)(c1cccc2cccnc12)N1CCN(c2ccc(F)cc2)CC1	USP8 block 56
CCCn1c(C(O)c2cccc3ccccc23)nc2ccccc21 (centres undefined)	USP8 block 48.3
Cc1cc(O)cc2oc3cc(O)cc(O)c3c(=O)c12	none
Cc1ncnc2nc[nH]c12	none
O=C(NCc1cccc(Cl)c1)c1ccc2c(c1)SC1=NS(=O)(=O)CCN12	none
CC1CCN(c2ccc3nnc(CCC(=O)NCc4ccc(CN5CCOCC5)o4)n3n2)CC1	USP28 inh 31.1
COc1ccc(NC(=O)c2nnn(-c3ccccc3)c2C)cc1OC	USP28 inh 56
O=C(C1CCC1)N1CCC(c2nc3c(nnn3Cc3c(Cl)cccc3Cl)c(=O)[nH]2)CC1	none
Cc1ccc(C(=O)Nc2ccc3c(c2)Sc2ncccc2C(=O)N3C(C)C)cc1C	none
O=C(Nc1ccc(Cl)c(Cl)c1)c1cccc(N2CCCCS2(=O)=O)c1	USP28 inh 34
O=C(Nc1cnc(N2CCCC2)nc1)c1ccccc1	none
O=C(CSc1nnc2[nH]c(=O)cc(-c3ccccc3)n12)NCC1CCCO1 (centres undefined)	none
CN(Cc1cc(=O)n2ccsc2n1)c1ccccc1	USP8 block 34.7
COc1cc2c(cc1OC)CN(C(=O)C(NC(=O)c1ccccc1)C(C)C)CC2 (centres undefined)	USP8 block 53.5
Cc1ccc(S(=O)(=O)Nc2ccc(Cl)cc2)cc1NC(=O)CC(=O)c1ccccc1	USP8 block 51
Cc1cccc(N2C(=O)N(c3ccccc3)C3CS(=O)(=O)CC32)c1 (centres undefined)	none
O=C(O)c1ccc(C2Cc3c([nH]c(=O)[nH]c3=O)O2)cc1 (centres undefined)	USP28 inh 78.1
CCc1ccc2ncc(S(=O)(=O)c3ccccc3)c(N3CCCC3)c2c1	USP8 block 36.5

Source: PubChem BioAssay
